Screening results (PubChem BioAssay)
Pf gametocyte: P. falciparum stage V gametocyte viability inhibition. 0.065% of 150,000 active. AID 743093. P. falciparum stage V gametocytes, ATP luminescence, 24 h. inhibition, % at 10.9 µM;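 active means inhibition above the mean plus 3 SD of compounds within the control limits, set per campaign, cut at about 38% in these data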
Arbovirus anti: antivirals against arbovirus infection | arbovirus infection cell-based antiviral screen | inhibition, % at 10 µM | 0.37% of 200,000 active | AID 1251; in the data active means inhibition above about 30%
MEKK3 PB1 HTS: modulators (inhibitors or enhancers) of MEK5 binding to human MEKK3 PB1 domain | Q99759 | bead-based flow cytometry, Alexa488-MEK5 binding to MEKK3; actives lie on both sides; 0 = blocked by unlabeled MEK5, 100 = vehicle | binding response (% of control), % at 10 µM | 1.4% of 290,000 active;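 active means binding response more than 3 SD above or below the average of its plate-row segment, actives on both sides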;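 further: Alexa488 bead fluorescence after subtracting the streptavidin-only scavenger bead signal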
Target sequence (Q99759 whole entry, looked up, the tested form may be a part): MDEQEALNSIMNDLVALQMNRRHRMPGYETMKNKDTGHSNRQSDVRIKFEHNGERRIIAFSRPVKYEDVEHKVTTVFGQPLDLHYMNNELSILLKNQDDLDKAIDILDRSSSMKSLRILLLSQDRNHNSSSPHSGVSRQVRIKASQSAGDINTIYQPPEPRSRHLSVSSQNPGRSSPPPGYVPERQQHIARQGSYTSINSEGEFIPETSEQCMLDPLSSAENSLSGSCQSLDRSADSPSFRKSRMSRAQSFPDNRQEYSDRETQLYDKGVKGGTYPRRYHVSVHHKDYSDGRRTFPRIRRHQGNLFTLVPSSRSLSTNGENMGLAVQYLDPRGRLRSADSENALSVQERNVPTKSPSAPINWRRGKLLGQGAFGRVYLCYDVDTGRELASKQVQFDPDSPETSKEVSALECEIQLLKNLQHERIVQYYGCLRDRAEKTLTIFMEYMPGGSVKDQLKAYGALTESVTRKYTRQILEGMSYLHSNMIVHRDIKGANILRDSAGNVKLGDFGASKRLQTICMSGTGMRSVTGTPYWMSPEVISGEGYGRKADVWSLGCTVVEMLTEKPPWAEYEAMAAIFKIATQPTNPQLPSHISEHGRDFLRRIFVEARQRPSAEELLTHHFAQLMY
MEKK2wt PB1 HTS: raises or lowers MEK5 binding to wildtype human MEKK2 PB1 domain | Q9Y2U5 | bead flow cytometry, Alexa488-MEK5 binding to MEKK2 WT; actives lie on both sides | 1.1% of 290,000 active | binding response (% of control), % at 10 µM; in the data active means binding response below about 67% or above about 130%
MEKK2mut PB1 HTS: signal of MEK5 binding to mutant human MEKK2 PB1 domain. bead flow cytometry, Alexa488-MEK5 binding to MEKK2 mutant. AID 1530. 0.35% of 290,000 active. percent response, % at 10 µM; in the data active means percent response above about 24%, passing the limit was not always enough
Each line names hits and unclear results; the compound was inactive in the other large screens. This is a sample that favours compounds with a hit; in the whole collection about 2.4% have one here.

O=C(O)c1ccccc1Nc1cccc(C(F)(F)F)c1	Arbovirus anti 38 (no result: Pf gametocyte)
COc1ccc(-n2c(SCC(=O)O)nc3sc4c(c3c2=O)CCCC4)cc1	none (no result: Pf gametocyte, Arbovirus anti)
CCc1ccc(CN(Cc2cccnc2)C(=O)/C=C/c2ccc(OC)cc2)cc1	MEKK2wt PB1 HTS 138.0, MEKK2mut PB1 HTS 32.0 (no result: Pf gametocyte, Arbovirus anti)
O=[N+]([O-])c1ccc(N/N=C\c2ccccc2OCc2ccccc2)cc1	MEKK2wt PB1 HTS 9.0
Cc1ccc(-c2csc(NC(=O)CSc3nc4ccccc4c(=O)n3CCCN(C)C)n2)cc1	MEKK2wt PB1 HTS 207.0, MEKK2mut PB1 HTS 67.0 (no result: Pf gametocyte)
O=C(CSc1nc(-c2ccc(F)cc2)nc2c1Cc1ccccc1O2)Nc1ccc(C(=O)O)cc1	Arbovirus anti 32
CCC(CC)c1nn2c(N)c(/C=C3\C=Nc4ccccc43)c(=O)nc2s1	none (no result: Arbovirus anti)
Cc1c(C(=O)N(C)Cc2ccc(OC(F)F)cc2)oc2ccccc12	none (no result: Pf gametocyte, Arbovirus anti)
CC(C(=O)Nc1ccc(N2CCOCC2)cc1)N1C(=O)c2ccccc2C1=O (centres undefined)	none
COc1ccc(S(=O)(=O)N(CC(=O)NCc2ccncc2)c2ccc(C)cc2)cc1Br	none (no result: Pf gametocyte, Arbovirus anti)
CCCCN(CCCC)Cc1ccc(C(=O)NNC(=O)Nc2ccc(F)cc2)o1	none
CCOC(=O)c1cc(-c2ccccc2)n(CCC(=O)N2CCN(c3ccc(OC)cc3)CC2)c1C	MEKK2wt PB1 HTS 2.0 (no result: Pf gametocyte)
COc1ccc(CCNCc2ccc(OCc3ccccc3)cc2)cc1	MEKK2wt PB1 HTS 136 (no result: Pf gametocyte, Arbovirus anti)
C=CCn1c(SC(C)C(N)=O)nc2sc(CC)cc2c1=O (centres undefined)	Arbovirus anti 32
O=Cc1cn(-c2ccccc2)nc1-c1cc2c(ccc3ccccc32)oc1=O	none (no result: Pf gametocyte, MEKK3 PB1 HTS, MEKK2wt PB1 HTS, MEKK2mut PB1 HTS)
O=C(Nc1ccc2nc(-c3ccco3)c(-c3ccco3)nc2c1)NC1CC1	none (no result: Pf gametocyte)
CCN(CC)CCNc1ncnc2c1sc1nc(N3CCCC3)c3c(c12)CC(C)(C)OC3	MEKK2wt PB1 HTS 150.0
COCCn1c(C)cc(C(=O)CSc2nc3ccccc3c(=O)n2Cc2ccco2)c1C	none
COCCn1c(C)cc(C(=O)CSc2cc(C)c3ccccc3n2)c1C	Arbovirus anti 31 (no result: Pf gametocyte)
CCc1nc(SCC(=O)Nc2ccc(Br)cn2)n[nH]1	none (no result: Pf gametocyte, Arbovirus anti)
Cc1ccc(NC(=O)c2ccc(CNc3c(N4CCC(C)CC4)c(=O)c3=O)cc2)cc1	none (no result: Arbovirus anti)
COC(=O)c1ccccc1N/C=C/C(=O)c1ccc(Br)cc1	Arbovirus anti 63.0
CCCc1nn2c(N)c(/C=C3\C=Nc4ccccc43)c(=O)nc2s1	Arbovirus anti 70.7
CC1CCCCN1S(=O)(=O)c1ccc2[nH]c(=O)cc(C(=O)NCCCN3CCCCCC3)c2c1 (centres undefined)	MEKK2wt PB1 HTS 143 (no result: Pf gametocyte, Arbovirus anti)
O=c1oc(-c2ccccc2NS(=O)(=O)c2ccc3ccccc3c2)nc2ccccc12	Arbovirus anti 30 (no result: Pf gametocyte)
COc1cc(O)c(C(CCN2CCOCC2)c2ccc3c(c2)OCO3)c(OC)c1 (centres undefined)	none (no result: Pf gametocyte, Arbovirus anti)
COc1ccc(CN(C(=O)c2oc3cc(C)c(C)cc3c2C)C2CCS(=O)(=O)C2)cc1OC (centres undefined)	none (no result: Pf gametocyte, Arbovirus anti)
Cc1csc(CN(C)C(=O)C2CCC(=O)N(CCN(C)C)C2)n1 (centres undefined)	none (no result: Pf gametocyte, Arbovirus anti)
Cc1ccc(NCc2ccccc2O)c(C)c1	none
NNC(=O)c1csc(CS(=O)(=O)c2ccc(Cl)cc2)n1	none (no result: Arbovirus anti)
O=C(NCCCO)Nc1ccc2nc(-c3ccco3)c(-c3ccco3)nc2c1	Arbovirus anti 33 (no result: Pf gametocyte, MEKK3 PB1 HTS, MEKK2wt PB1 HTS, MEKK2mut PB1 HTS)
O=C(CSc1nc2sc3c(c2c(=O)n1-c1ccccc1)CCCC3)N/N=C/c1ccccc1C(=O)O	none (no result: Pf gametocyte, Arbovirus anti)
CC(C)(C)C(=O)NC1(C(F)(F)F)NC(=O)N(c2ccccc2F)C1=O (centres undefined)	none (no result: Arbovirus anti)
COc1cc(/C=C/c2cc[n+](C)cc2)ccc1OCC(=O)Nc1ccc(Cl)c(Cl)c1	MEKK2wt PB1 HTS 237.0, MEKK2mut PB1 HTS 75.0 (no result: Pf gametocyte, Arbovirus anti)
O=C(O)c1ccc2[nH]c3c(c2c1)CSCC3	Arbovirus anti 31 (no result: Pf gametocyte)
Cc1nc2nc(SCC(=O)NCCN3CCOCC3)nn2c(C)c1Cc1ccccc1	none (no result: Pf gametocyte)
COC(=O)C1CCN(CC(=O)NC(=O)NC2CCCCC2)CC1	none
O=C(CSc1ccc2nnc(-c3ccncc3)n2n1)Nc1nccs1	none (no result: Pf gametocyte)
Cc1oc(-c2ccccc2Cl)nc1CSCC(=O)N1CCCC1	Arbovirus anti 33
CSc1ccc(-c2sc(Nc3cccc4ccccc34)n[n+]2-c2ccccc2)cc1	none (no result: Arbovirus anti)
O=C(NCc1ccc(Cl)cc1)C(=O)NCC1OCCN1S(=O)(=O)c1cccs1 (centres undefined)	none (no result: Pf gametocyte)
N=c1sccn1CC(=O)Nc1ccc(SC(F)F)cc1	none
CCOC(=O)c1cc(C(=O)NC(C)c2ccccc2)c(=O)[nH]c1C (centres undefined)	none (no result: Pf gametocyte, Arbovirus anti)
CCN(c1ccccc1)S(=O)(=O)c1ccc(C(=O)N(CCCN(C)C)c2nc3cc4c(cc3s2)OCO4)cc1	MEKK2wt PB1 HTS 158, MEKK2mut PB1 HTS 25 (no result: Pf gametocyte, Arbovirus anti)
CCOC(=O)c1ccc2[nH]c3c(c2c1)CCCC3	none (no result: Pf gametocyte, Arbovirus anti)
CCCc1cc(=O)[nH]c(SCC(=O)N2CCN(S(=O)(=O)c3ccc4ccccc4c3)CC2)n1	Pf gametocyte 64
COc1ccc(/C=N/NC(=S)Nc2cc(S(=O)(=O)N3CCOCC3)ccc2N2CCOCC2)cc1O	none (no result: Pf gametocyte)
CCn1cc(C(=O)O)c(=O)c2cc(F)c(N3CCN(C)CC3)cc21	none (no result: Pf gametocyte)
CSC1=NSC2=NC(=O)/C(=C\c3cccs3)C(=N)N12	Arbovirus anti 41
CC(C)CSC1=NSC2=NC(=O)/C(=C\c3cccs3)C(=N)N12	Arbovirus anti 48
Oc1ccc(-c2nc3ccccc3s2)c(O)c1	MEKK2wt PB1 HTS -2.0 (no result: Arbovirus anti)
CCc1cccc(C)c1NC(=O)CN(C)Cc1ccc(Br)cc1	Arbovirus anti 42.1
CCn1cc(C(=O)NCCc2ccccc2)c(=O)c2cc(F)c(N3CCN(C)CC3)cc21	none (no result: Pf gametocyte)
CC#CCN1c2ccccc2[C@]23C[C@@H](C(=O)OC)N(C(=O)NC(C)(C)C)C2=NC(C(=O)OC)=C(C(=O)OC)[C@H]13	none (no result: Arbovirus anti)
CC1CCC(NC(=O)N(CCCl)N=O)CC1 (centres undefined)	none (no result: Pf gametocyte, Arbovirus anti)
CN(Cc1ccco1)C(=O)Cn1cc(S(=O)(=O)N2CCCC2)c(S(=O)(=O)N2CCCC2)c1	none (no result: Pf gametocyte, Arbovirus anti)
O=C(CCSCc1cccc(Cl)c1)NCCc1ccc(Cl)cc1	none (no result: Pf gametocyte)
Cc1cc(-c2ccccc2)nc(SC(C(=O)O)c2ccccc2)n1 (centres undefined)	MEKK2wt PB1 HTS -1.0 (no result: Pf gametocyte)
C=CCn1c(N)c(C(=O)NCc2cccnc2)sc1=S	Arbovirus anti 77
COc1ccc(C)cc1NC(=O)COC(=O)c1c(C)noc1C	none (no result: Pf gametocyte)
COc1ccccc1NC(=O)c1c(Nc2ccccc2C)sc(C(=O)Nc2cccc(Cl)c2)c1N	MEKK2wt PB1 HTS -3.0
COc1ccc(NC(C)=O)cc1S(=O)(=O)Nc1ccc(C(=O)N2CCCC2)cc1	none (no result: Arbovirus anti)
O=[N+]([O-])c1cc(/C=N\Nc2nc(-c3ccccc3)cs2)ccc1O	Arbovirus anti 48
CC(=O)N(C1=C(N2CCOCC2)C(=O)c2ccccc2C1=O)c1ccc(C(=O)O)cc1	MEKK2wt PB1 HTS -1.0 (no result: Arbovirus anti)
CSc1ccccc1NC(=O)COc1ccc(Cl)cc1C	none
